Reference: paper PMC5540273 (PLoS ONE, 2017)

What was measured:
Conditions in all cases: concentration: 1 μM, replicates: in singlicate; n = 1
FLT1 = system: FLT1
FLT3-autoinhibited = system: FLT3-autoinhibited
FLT3 = system: FLT3
FLT4 = system: FLT4
FRK = system: FRK
FYN = system: FYN
GAK = system: GAK
GCN2(Kin.Dom.2,S808G) = system: T1, GCN2(Kin.Dom.2,S808G)
T1 construct: gene EIF2AK4

GRK1 = system: GRK1
GRK2 = system: T2, GRK2
T2 construct: gene ADRBK1
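Further: KINOMEscan kinase panel screen.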

SMILES	%Inh (FLT1) [%]	%Inh (FLT3-autoinhibited) [%]	%Inh (FLT3) [%]	%Inh (FLT4) [%]	%Inh (FRK) [%]	%Inh (FYN) [%]	%Inh (GAK) [%]	%Inh (GCN2(Kin.Dom.2,S808G)) [%]	%Inh (GRK1) [%]	%Inh (GRK2) [%]
CNCc1ccc2nc(NC(=O)c3ccc(C(C)(C)C)cc3)cn2c1	27	19	66	29	1	6	5	0	13	39
FC(F)(F)c1ccccc1-c1cc(-c2c[nH]nc2-c2ccccn2)ccn1 [GW679396]	18	0	0	0	17	0	27	0	0	0
CN1c2ccc(-c3ccc(C(N)=O)cc3)cc2-c2[nH]ncc2S1(=O)=O	5	27	31	0	0	3	6	33	1	0
CS(=O)(=O)Cc1ccc(Nc2nccc(-c3c(-c4cccc(NC(=O)C5CCCCC5)c4)nn4ncccc34)n2)cc1 [GSK350559]	63	25	88	52	4	1	14	0	0	44
Cc1ccc(NC(=O)c2ccc(Cl)cc2)cc1-c1ccc(C(=O)Nc2ccncc2)cc1 [GSK1398467]	37	0	0	2	30	0	1	0	0	0
Nc1ncnc2occ(-c3ccc4c(c3)CCN4C(=O)Cc3cc(F)ccc3F)c12 [GSK2645446]	6	0	0	1	0	0	0	0	0	0
CSc1ccc(-c2nc3n(c2-c2ccncc2)CCC3)cc1 [SKF-105561]	7	7	8	0	0	0	10	2	8	0
CCc1ccc(-c2ccc3c(c2)-c2n[nH]cc2S(=O)(=O)N3C)cc1	14	4	56	0	2	14	0	24	6	0
Fc1ccc(-c2nc[nH]c2-c2ccncc2)cc1 [SB-217360]	0	0	5	9	0	0	57	0	25	0
COc1ccc(Nc2nccc(NCCNC(=O)Nc3cc(C)ccc3C)n2)cc1 [GSK1379899]	29	2	0	8	0	0	0	4	0	0
O=C(Nc1n[nH]c2cc(-c3ccsc3)ccc12)C1CC1 [SB-732932]	14	29	75	0	0	4	28	0	0	0
COc1ccc(Nc2nccc(N3CCC(NC(=O)C(C)c4ccc(Cl)cc4)C3)n2)cc1 (centres unmarked) [GSK1379735]	21	5	10	5	0	15	11	9	7	0
Cc1c(Cn2c(C)c(C)n3c(=O)cc(N4CCOCC4)nc23)cccc1C(F)(F)F [GSK2328680]	8	0	0	0	6	2	8	0	9	0
c1ccc(-c2ccnc3[nH]ccc23)cc1 [SB-693578]	1	8	0	8	0	0	90	0	6	0
COc1cc2ncnc(Nc3cccc(Br)c3)c2cc1OC.Cl [GI230329]	21	0	0	0	15	16	87	0	0	36
COC(=O)C(NC(=O)NC1CCN(c2ccnc(Nc3ccc(F)cc3)n2)C1)c1ccccc1 (centres unmarked) [GSK1379712]	14	8	0	0	0	31	0	2	0	4
O=c1cc(N2CCOCC2)nc2n(Cc3ccccc3F)ccn12 [GSK2297428]	24	0	0	2	20	0	0	0	0	0
